Measurements from PubChem BioAssay AID1794842 (National Center for Advancing Translational Sciences (NCATS), 2023).
Fewer than 10 of roughly 2,800 compounds were called active. Calls come from the whole dose curve; as a rule, active = well fitted curve in the direction sought with a large enough effect; inconclusive = small, poorly fitted or top-dose-only effect, or another doubt; inactive = no such curve, though single readings can be large or run the other way. Not all results are given here.

biological target: Metallo-beta-lactamase type 2 (Klebsiella pneumoniae) (UniProt C7C422); test: qHTS to identify inhibitors of the New Delhi Metallo-beta-lactamase (NDM): Meropenem screen against the machine-based learning selections.; settings: Purified NDM-1, meropenem hydrolysis, absorbance 300 nm; series mostly up to 38.4 µM
From the text: Assay Submitter (PI): James Inglese Ph.D., Patricia Dranchak Ph.D., Mahesh Aitha Ph.D. Assay Development and Screening Technology Laboratory (ADST) National Center for Advancing Translational Sciences (NCATS), Rockville, MD National Institute of Health (NIH), Bethesda, Maryland The metallo-beta-lactamases (MBL) are a main antibiotic resistance mechanism evolved by bacteria. There is an urgent clinical need for MBL inhibitors to mitigate this growing threat. To support a machine-based learning study, qHTS has been used to experimentally test inhibitors identified by prediction tools.
PROTOCOL TABLE (as described by Inglese et al., 2007) SEQUENCE No. (e.g., 1, 2, 3, etc.); […] (e.g., enzyme, Incubation, Reagent, etc.); VALUE; DESCRIPTION Primary Screen 1; NDM-1; 4 uL of 3 nM enzyme [2 nM final] in 50 mM HEPES (pH 7.0), 1 uM […], 0.01% Tween20; Use BioRaptr to dispense into two sets of Aurora black, clear bottom high base 1536-well plates 2; Compounds; 23 nL; Use Pin Tool (Wako) to transfer DMSO control and library compounds in DMSO 3; Incubate; >30 min 4a; Reagent; 2 uL of 50 uM nitrocefin [16.7 uM final] to one set of assay plates 4b; Reagent; 2 uL of 150 uM meropenem [50 uM final] to second set of assay plates 5a; Incubate; 15 min 5b; Incubate; 30 min 6a; Detector; Absorbance at 485 nm (bandwidth = 5 nm, 25 flashes/well) on Tecan Infinity 6b; Detector; Absorbance at 300 nm (bandwidth = 5 nm, 25 flashes/well) on Tecan Infinity NOTES (numbers refer to sequence above) 1; Column 1 of each plate received assay buffer without enzyme and columns 2-48 received enzyme for a final assay concentration of 2 nM. 2; Control plate contained DMSO in columns 1, 2, 3, and 4. 3; Compound interaction with enzyme. 4; Nitrocefin and meropenem substrates were prepared in the same assay buffer as step 1 for a final assay concentration of 16.7 uM and 50 uM, respectively, and added to all wells across respective sets of assay plates. 5; Default reader settings were applied for absorbance read at 485 nm (nitrocefin) or 300 nm (meropenem), bandwidth = 5 nm, 25 flashes/well. References: Inglese J, Shamu CE, Guy RK. 2007. Reporting data from high-throughput screening of small-molecule libraries. Nat Chem Biol. doi:10.1038/nchembio0807-438 Yasgar A, Shinn P, Jadhav A, Auld D, Michael S, Zheng W, Austin CP, Inglese J, Simeonov A. 2008. Compound Management for Quantitative High-Throughput Screening. J Lab Autom 13:79 - 89. doi:10.1016/j.jala.2007.12.004

Metallo-beta-lactamase type 2 (Klebsiella pneumoniae), sequence (C7C422 whole entry, looked up): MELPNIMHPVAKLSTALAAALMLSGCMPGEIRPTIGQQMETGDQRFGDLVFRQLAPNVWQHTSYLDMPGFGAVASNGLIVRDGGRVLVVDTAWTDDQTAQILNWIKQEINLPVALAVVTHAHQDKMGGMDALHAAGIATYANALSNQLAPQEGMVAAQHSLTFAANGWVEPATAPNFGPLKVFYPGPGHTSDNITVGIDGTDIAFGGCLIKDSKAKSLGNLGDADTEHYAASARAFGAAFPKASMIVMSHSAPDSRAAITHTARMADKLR

outcome, inactive:
O=C(Cc1c[nH]c2ncc(-c3ccsc3)cc12)NCc1cccnc1
Cc1ccccc1-c1cnc2n[nH]c(-c3ccccc3)c2n1
CC1(COc2cccnc2)COc2ccc(C(=O)Nc3ccc4[nH]ccc4c3)cc2N1 (configuration not stated)
O=C(NCCc1cnc[nH]1)C1CCN(C2CCCCC2)CC1
Cc1ccccc1NC(=O)c1cnc2c(c1)N(Cc1ccccc1)CCC2
C=CCCC(CN1CCCOCC1)Oc1ccc(-c2ccccc2)nn1 (configuration not stated)
COCCc1noc(CN(C)c2cc(C(C)C)nc3ccnn23)n1
CCC(=O)N1CCC(Cc2nc(-c3ccccc3)n[nH]2)CC1
Cc1cc(C(=O)N[C@H](C)c2c(-c3ccc(Cl)cc3)noc2C(=O)O)c(C)o1
CC(=O)Nc1ccc(CN2CCC(N3CCCCCC3=O)CC2)cc1
CC[C@H]1CN(C(=O)C(C)(C)C)CC[C@H]1CC(=O)NCCSC
O=c1[nH]c(-c2ccc(F)cc2)nc2c1CCN(S(=O)(=O)c1cccs1)C2
O=C(O)c1cncc(N2CCC3(CC2)CNC(C(=O)O)C3)n1 (configuration not stated)
COc1cccc(CN2CCOC[C@H](Oc3cccnc3)C2)c1
O=C(O)[C@H]1C[C@@H](C(=O)NCc2ccccn2)CN(CC2CC2)C1
O=C(CN1C(=O)NC(c2ccccc2Cl)C2=C1COC2=O)Nc1ccc(F)c(Cl)c1 (configuration not stated)
COc1ccc(CN2CCNc3cnc(Nc4ccccc4)cc3C2)cn1
Cc1noc([C@@H](C)NC(=O)Nc2cccnc2)c1C(=O)O
O=C(CCn1nnc(-c2ccccc2)n1)N1CCCC2(CCNCC2)CC1
CC(C)CCNC1(Cc2cc(CN3CCOCC3)on2)COC1
Cc1noc([C@@H]2CNC[C@H]2CO)n1
O=C(NCc1cccnc1)[C@@H]1C[C@@H](c2ccc(F)cc2)N(Cc2ccccc2)C1
CC1=C[C@@H](CC#N)[C@H](C(C)C)C[C@H]1CC(=O)NC1CC1
c1cncc(Nc2cc3c(cn2)CN(Cc2ccc4[nH]ccc4c2)CCN3)c1
COc1ccc(-c2cc(-c3cccc(C(N)=O)c3)cn3cncc23)cc1
NC(=O)Cc1c[nH]c2ncc(-c3ccc(F)cc3)cc12
O=c1c2nc(NCc3ccccc3)ccc2ncn1Cc1ccccn1
CCCS(=O)(=O)N1CCC(Oc2nccnc2N2CCOCC2)C1 (configuration not stated)
CCCCCC(=O)Nc1nc2c(s1)C[C@@H]1[C@](C)(CO)[C@H](O)CC[C@@]1(C)[C@@H]2CC(=O)NCc1ccccc1
CC[C@H]1CN(S(=O)(=O)c2c(C)noc2C)CC[C@H]1CC(=O)NCc1ccco1
CC(C)c1noc([C@@H]2C[C@H](NC(=O)Nc3ccc(F)cc3)CN2C)n1
COCCNC(=O)C[C@@H]1C[C@H]2O[C@H](CNC3CCCCC3)[C@@H](O)[C@H]2O1
O=C(CSc1ccncc1)N1CCN2C(=O)N(Cc3ccccc3)C(=O)[C@H]2C1
OC[C@H]1C[C@@H](NCc2cccc3c2OCO3)[C@H](O)[C@@H]1O
c1ccc(-c2cnc(Nc3ccncc3)c3c2CCO3)cc1
CCC[S+](=O)([O-])N1CCN(C(=O)N2CC3CC(C2)[C@H]2CCCC(=O)N2C3)CC1 (some centres not stated)
O=C(O)c1cc(-c2cccc(CO)c2)cc(S(=O)(=O)N2CCOCC2)c1
COc1ccc(C2Cn3nnc(C(=O)N4CCN(C(=O)c5cc(F)ccc5Cl)CC4)c3CO2)cc1 (configuration not stated)
Cc1ccccc1Nc1cnc2ccc(-c3cccc(CO)c3)nn12
COc1ccccc1C(O)c1nc(Nc2ccncc2)n[nH]1 (configuration not stated)
OC[C@]12CCCN[C@@H]1CCN(Cc1cccc(-c3ccccn3)c1)C2
COC(=O)c1ccc2c(c1)nc1n2[C@@H](CNC(=O)NC2CCCCC2)COC1
COc1cccc(CN[C@@H]2CCC[C@@H](C(=O)NC3CCOCC3)CC(=O)N(C)C2)c1
COCCNC(=O)[C@H]1CCC[C@H]1NC(=O)c1ccc(OC)cc1
CCS(=O)(=O)N1CCC(Cc2nc(-c3cccnc3)n[nH]2)C1 (configuration not stated)
C=CCc1cc(C2CC(=O)Nc3[nH]ncc32)cc(OCC)c1OC (configuration not stated)
O=C1CC(c2ccccc2)N(C(=O)C2CC2)CCCN(C(=O)NCc2ccccc2)CCN1 (configuration not stated)
O=C(NC[C@H]1OC[C@@H](NCc2cnc[nH]2)[C@@H]1O)C1CCCC1
COc1cccc(-c2cnc3[nH]cc(CC(=O)NCc4cccnc4)c3c2)c1
Cn1ccc(NC(=O)c2cnc3c(c2)N([S+](=O)([O-])c2cccnc2)CCC3)n1
CCOc1cc(=O)n2c(c1C(=O)N1CCN(c3ccc(F)cc3)CC1)CCCC2
CC1=C[C@@H](CNC(=O)Cc2ccccc2)[C@H](C(C)C)C[C@H]1Cc1nc2ccncc2[nH]1
Oc1ccccc1CN1CCNc2cnc(-c3ccccc3)cc2C1
CN1C(=O)[C@@H]2C[C@@H](O)CN2C2(CN(CC3CCCCC3)C2)C1=O
O=C(O)c1cccc(CN2CCN(c3ccc4nccn4n3)CC2)n1
CCn1ccc(C(=O)N2CC(c3nnc(-c4ccc(C)cc4)o3)C3(CCOCC3)C2)n1 (configuration not stated)
O=C(Nc1ccsc1)N[C@H]1C[C@H]2C(=O)NC[C@@H](CCC(=O)N3CCCCC3)N2C1
O=C(Cc1ccccc1F)N1CCC(Oc2ncccc2C(=O)N2CCCCC2)C1 (configuration not stated)
CC1=C[C@@H](CNCc2ccncc2)[C@H](C(C)C)C[C@H]1Cc1nnc(-c2ccc(C)cc2)o1
Cc1ccccc1-c1[nH]nc2ncc(-c3ccccc3O)nc12
CN1CCCC2(CCN(S(=O)(=O)c3ccc(F)c(F)c3F)C2)C1=O (configuration not stated)
CN1CCC(N2CCC[C@H]2C(=O)NCc2cc3n(n2)CCCNC3)CC1
O=C(O)C1(Oc2ccc3ccccc3c2)CCN(Cc2ccsc2)CC1
COc1cccc(CN2CCCC3(CCN(C(=O)c4ccc(OC)nc4OC)C3)C2)c1 (configuration not stated)
COc1ccc(-c2noc([C@@H]3C[C@@H](O)CN3Cc3ncc[nH]3)n2)cc1
CC(C)(O)CCc1cccc(C(=O)NCCNc2cccnc2)c1
COc1cccc(S(=O)(=O)N2C[C@@H](C)[C@](O)(C3CCC3)C2)c1
O=C(O)[C@@H]1CN(C(=O)c2ccc(=O)[nH]c2)C[C@H]1c1ccc2c(c1)OCO2
COC[C@H]1CCCN1Cc1nc(C2(O)CCN(Cc3ccccc3O)CC2)cs1
O=C(NCc1ccccc1)N1CCCCC1c1nc(-c2cnccn2)n[nH]1 (configuration not stated)
CN1CC2(CCN(C(=O)c3ccccc3-c3nn[nH]n3)CC2)CC1C(=O)O (configuration not stated)
Nc1ccsc1C(=O)N[C@H](Cc1ccncc1)C1CC(O)C1 (some centres not stated)
O=C(NC[C@H]1O[C@@H](CC(=O)N2CCOCC2)[C@H](O)[C@@H]1O)Nc1ccc(F)cc1F
CCn1nc(C)cc1C(=O)N1CCOC[C@H](Oc2cccnc2)C1
O=c1n(-c2ccc([N+](=O)[O-])cc2)nc2n1CCN(Cc1cccc3ccccc13)C2
Cn1cccc1C(=O)N1CC[C@H](NC(=O)NC2CCCCC2)[C@H]1C(=O)N1CCC[C@@H]1C(N)=O
N#Cc1ccc(C(=O)N2C[C@@H]3C[C@H](C2)c2c(/C=C/c4ccc(Cl)cc4)ccc(=O)n2C3)cc1
NC(=O)C1(N2CCCCC2)CCN(Cc2cc3n(n2)CCNC3)CC1
CC(C)(CO)CNC(=O)c1cnc2c(c1)N([S+](=O)([O-])c1cccnc1)CCC2
Cc1nn(C)c2ncc(C(=O)O)c(NC3CC(c4cc(=O)[nH]cn4)C3)c12 (configuration not stated)
Oc1cccc(CN2CCCC23CCN(c2ccc(C(F)(F)F)cn2)CC3)c1
O=C(O)CCC(=O)N[C@H]1CCN2C(=O)c3cc(-c4ccc(Cl)cc4)ccc3NC(=O)[C@H]12
